Shown are actives, neighbours in structure and some others; about 2.7% of the full set was active somewhere.
MITF TRPM1 inh – reduces MITF-dependent TRPM1 promoter luciferase signal; SK-MEL-5 TRPM1 promoter luciferase, 24 h; inhibition, % at 12.5 µM; 330,000 tested, 0.83% active;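 active means mean inhibition across replicates of 60% or more, whatever share of single replicates reaches that level; inconclusive means some that reach 60%, reason not given; inactive means mean inhibition across replicates below 60%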
Shn3 3UTR inh – Schnurri-3 reporter inhibition in Clone20 osteoblasts; Clone20 osteoblast Shn3 3'UTR firefly luciferase, 24 h; inhibition, % at 12.5 µM; 360,000 tested, 0.52% active;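 active means mean inhibition of at least 75% with every replicate also reaching 75%; inconclusive means mean inhibition at least 75% but some replicate below; inactive means mean inhibition below 75%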;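 further: 0% = median of neutral control wells and 100% = pilot-screen positive control compound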
Peg3 promoter – reduces Peg3 promoter-driven luciferase expression in HeLa | HeLa PEG-Prom luciferase reporter, luminescence, overnight | inhibition, % at 20 µM | 360,000 tested, 1.7% active;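 active means inhibition of at least 50% at 20 µM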
CF NFkB block – blocks PAF-induced NF-kB reporter in cystic fibrosis cells; KKLEB NF-kB-GFP reporter, GFP fluorescence overnight; inhibition, % at 5 µM; 360,000 tested, 0.86% active; AID 588850;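 active means at least 50% inhibition at 5 µM, scaled per plate between neutral and stimulator controls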;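 further: PAF is a Pseudomonas aeruginosa culture filtrate used as stimulus; plate controls were PAF-stimulated DMSO wells for no effect and unstimulated DMSO wells for full effect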
HIF-2a block – HIF-2a inhibition; 786-0 RCC cells HIF-2a reporter, luciferase luminescence, overnight; inhibition, % at 18.8 µM; 360,000 tested, 0.72% active; AID 624352;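 active means inhibition of the luminescence signal of 40% or more relative to plate controls, in a single-dose primary screen at 18.75 µM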
KKLEB tox – CF airway cell cytotoxicity counter-screen; activity change (cytotoxicity), % at 5 µM; AID 602141; KKLEB CF airway cells viability, ATPlite luminescence, overnight; active compounds read low; cells stimulated with P. aeruginosa culture filtrate; 360,000 tested, 0.36% active;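 active means corrected activity change at or below -50% at 5 µM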
* hit, by the source's call.

Results for Cc1cc(C)c2nc(N(CCCN(C)C)C(=O)c3ccc4c(c3)OCCO4)sc2c1 ?
MITF TRPM1 inh: -17.4; Shn3 3UTR inh: 8.8; Peg3 promoter: 97.7*; CF NFkB block: 25.9; HIF-2a block: -43.1; KKLEB tox: -17.0

How did O=C(NCC1CCCCC1)c1cc(-c2cc(F)ccc2OCC2CCCO2)n[nH]1 (stereo unspecified) do in these assays?
Shn3 3UTR inh: -6.8; Peg3 promoter: 18.8; CF NFkB block: 22.3; HIF-2a block: 5.9; KKLEB tox: -21.2

How did Cc1ccc(-c2nnc(N3CCC(C)CC3)c3ccccc23)cc1C do in these assays?
MITF TRPM1 inh: 18.0; Shn3 3UTR inh: 90.5*; Peg3 promoter: 32.5; CF NFkB block: 2.7; HIF-2a block: 4.7; KKLEB tox: -8.4

Results for CN(CC(=O)NCc1ccc2c(c1)OCO2)S(=O)(=O)c1ccc(Br)s1 ?
MITF TRPM1 inh: 2.9; Shn3 3UTR inh: 93.7*; Peg3 promoter: -7.7; CF NFkB block: 2.9; HIF-2a block: 1.9; KKLEB tox: -1.9

Results for O=c1[nH]c(-c2ccccc2)ncc1OCc1ccccc1 ?
MITF TRPM1 inh: -3.2; Shn3 3UTR inh: -11.5; Peg3 promoter: -49.6; CF NFkB block: -2.5; HIF-2a block: -48.5; KKLEB tox: -1.8

How did Cc1cc(Br)cn2c(Cc3ccsc3)c(C(C)(C)C)nc12 do in these assays?
Shn3 3UTR inh: -3.1; Peg3 promoter: -0.2; CF NFkB block: 9.3; HIF-2a block: 11.3; KKLEB tox: -27.1

How did CCCCNc1c(-c2ccc(SC(C)CC)c(OC)c2)nc2ccc(C)cn12 (stereo unspecified) do in these assays?
MITF TRPM1 inh: -13.2; Shn3 3UTR inh: 18.3; Peg3 promoter: 93.2*; CF NFkB block: -12.7; HIF-2a block: -155.4; KKLEB tox: -3.7

How did O=C(CN1CCN(C(C(=O)Nc2cc(C(F)(F)F)ccc2Cl)c2ccccc2)CC1)NC1CC1 (stereo unspecified) do in these assays?
MITF TRPM1 inh: 22.4; Shn3 3UTR inh: 1.9; Peg3 promoter: 17.5; CF NFkB block: -19.4; HIF-2a block: -9.8; KKLEB tox: 8.6

Results for Cc1ccc(F)c(C(=O)N2CCCC(C)(C(=O)NS(=O)(=O)C3CC3)C2)c1F (stereo unspecified) ?
Shn3 3UTR inh: -0.5; Peg3 promoter: 0.9; CF NFkB block: -14.7; HIF-2a block: 10.6; KKLEB tox: 10.7

Results for CC(=O)Nc1cc(-c2ccc(S(C)(=O)=O)cc2)cn2c(-c3ccc(F)c(Cl)c3)cnc12 ?
Shn3 3UTR inh: 18.0; Peg3 promoter: 4.6; CF NFkB block: -3.6; HIF-2a block: -1.7; KKLEB tox: 12.0

Results for O=C(NCc1ccccc1)C1=C[C@H](C2CCCCC2)C[C@H](OCc2ccc(CO)cc2)O1 ?
MITF TRPM1 inh: 16.4; Shn3 3UTR inh: 11.6; Peg3 promoter: 9.2; CF NFkB block: 55.6*; HIF-2a block: 5.9; KKLEB tox: -52.7*

How did COc1ccc(NC(=O)c2sc(=O)n(Cc3cccc(C(F)(F)F)c3)c2C)cc1OC do in these assays?
Shn3 3UTR inh: 15.0; Peg3 promoter: -6.8; CF NFkB block: -1.5; HIF-2a block: -6.4; KKLEB tox: -3.2

What do the screens show for `CN(CC(=O)Nc1ccccc1Cl)C(=O)c1cccc(S(=O)(=O)N2CCN(c3ccc(F)cc3)CC2)c1`?
MITF TRPM1 inh: 27.1; Shn3 3UTR inh: 88.0*; Peg3 promoter: 23.0; CF NFkB block: -10.6; HIF-2a block: 18.2; KKLEB tox: 9.4

What do the screens show for `CC1=C(C(=O)N2CCOCC2)CC(CC(=O)NCCCN(C)C)C(=O)N1CCCN1CCCC1=O` (stereo unspecified)?
HIF-2a block: 4.2

How did COc1ccc(C(O)c2nc(-c3cccc(F)c3)cs2)cc1 (stereo unspecified) do in these assays?
Shn3 3UTR inh: 81.8*; Peg3 promoter: -31.9; CF NFkB block: -4.6; HIF-2a block: -48.5; KKLEB tox: -36.7

Results for Cc1ccc(NC(=O)C2(C)CCN2C(=O)Cc2ccccc2)cc1C (stereo unspecified) ?
Shn3 3UTR inh: 9.9; Peg3 promoter: -2.6; CF NFkB block: -16.5; HIF-2a block: 9.7; KKLEB tox: 2.4

Results for COC(=O)c1cc(S(=O)(=O)N2CCOCC2)c(Cl)cc1N1CCOCC1 ?
MITF TRPM1 inh: -0.4; Shn3 3UTR inh: -10.4; Peg3 promoter: -7.0; CF NFkB block: -11.8; HIF-2a block: 15.2; KKLEB tox: 7.9

What do the screens show for `COc1ccc(NC(=O)c2ccc3c(c2)NC(=O)CS3)cc1`?
MITF TRPM1 inh: -50.7; Shn3 3UTR inh: -36.1; Peg3 promoter: -134.8; CF NFkB block: 7.9; HIF-2a block: -168.0; KKLEB tox: -17.4

What do the screens show for `COc1ccc(CCN(C)C(=O)c2cc(-c3ccccc3)nc3ccc(C)cc23)cc1OC`?
MITF TRPM1 inh: 13.2; Shn3 3UTR inh: 3.6; Peg3 promoter: 2.4; CF NFkB block: 10.7; HIF-2a block: -18.1; KKLEB tox: 2.3

What do the screens show for `CC(=NNc1nc2ccccc2o1)c1cc2ccccc2cn1`?
MITF TRPM1 inh: 57.9; Shn3 3UTR inh: 79.9; Peg3 promoter: 89.3*; CF NFkB block: -10.4; HIF-2a block: -57.1; KKLEB tox: -6.9

How did COc1ccc(S(=O)(=O)N2CCCCCC2)cc1C(=O)OCc1cccc(OC)c1OC do in these assays?
MITF TRPM1 inh: 0.4; Shn3 3UTR inh: -13.0; Peg3 promoter: 50.8*; CF NFkB block: 22.3; HIF-2a block: 0.6; KKLEB tox: -6.8

How did O=C(Nc1ccccn1)C(c1ccccc1)c1ccccc1 do in these assays?
Shn3 3UTR inh: -1.8; Peg3 promoter: 1.0; CF NFkB block: -38.2; HIF-2a block: 5.4; KKLEB tox: 13.8

How did O=C1CC(=C(c2ccccc2)c2ccccc2)C(=O)N1CCCCN1CCN(c2cccc(Cl)c2)CC1 do in these assays?
MITF TRPM1 inh: 9.5; Shn3 3UTR inh: 4.9; Peg3 promoter: 50.1*; CF NFkB block: 6.7; HIF-2a block: 28.3; KKLEB tox: 4.0

Results for CCOC(=O)c1cnc(SCC(=O)Nc2sc(C)c(C)c2C#N)nc1N ?
MITF TRPM1 inh: -0.8; Shn3 3UTR inh: 15.2; Peg3 promoter: 45.4; CF NFkB block: 47.2; HIF-2a block: 9.6; KKLEB tox: -50.0*

Results for Cc1ccc(CNC(=O)CSc2nc3c(sc4ccccc43)c(=O)n2CCCN2CCCC2)cc1 ?
MITF TRPM1 inh: 43.5; Shn3 3UTR inh: -14.5; Peg3 promoter: 108.8*; CF NFkB block: 21.9; HIF-2a block: -3.5; KKLEB tox: -10.0

What do the screens show for `CN=c1scc(-c2cccs2)n1/N=C/c1ccc(O)c(O)c1O`?
MITF TRPM1 inh: 4.2; Shn3 3UTR inh: 73.0; Peg3 promoter: -136.5; CF NFkB block: 20.0; HIF-2a block: -90.6; KKLEB tox: -32.5

Results for OC(c1ccccc1)(c1ccccc1)C1CCN(CCCOc2ccc3c(c2)CCCC3)CC1 ?
HIF-2a block: 3.5

How did CN1CCN(C2CN(CCc3ccccc3)S(=O)(=O)C2)CC1 (stereo unspecified) do in these assays?
Shn3 3UTR inh: -5.0; Peg3 promoter: -16.7; CF NFkB block: -6.1; HIF-2a block: 9.4; KKLEB tox: 4.7

Results for Brc1ccc(-c2nc(N/N=C/c3cccnc3)c3ccccc3n2)cc1 ?
MITF TRPM1 inh: -17.4; Shn3 3UTR inh: -14.7; Peg3 promoter: -64.6; CF NFkB block: -26.0; HIF-2a block: -240.6; KKLEB tox: -70.2*

Bioassay records as filed in PubChem.
